# Measurements published in PubChem BioAssay AID1851 (National Center for Advancing Translational Sciences (NCATS), 2009).
# The campaign covered roughly 16,000 compounds. About 2,600 (16%) were called active. Not shown: some 20% with an inconclusive outcome. The list is a sample of the results. Values without a mark were called inactive. Calls follow the shape of the dose curve; as a rule, active = well fitted curve in the direction sought with a large enough effect; inconclusive = small, poorly fitted or top-dose-only effect, or effect the other way; inactive = no such curve, though single readings can be large or run the other way.
# Biological target: Cytochrome P450 2D6 (Homo sapiens) (UniProt P10635)
# Sequence (P10635 whole entry, looked up): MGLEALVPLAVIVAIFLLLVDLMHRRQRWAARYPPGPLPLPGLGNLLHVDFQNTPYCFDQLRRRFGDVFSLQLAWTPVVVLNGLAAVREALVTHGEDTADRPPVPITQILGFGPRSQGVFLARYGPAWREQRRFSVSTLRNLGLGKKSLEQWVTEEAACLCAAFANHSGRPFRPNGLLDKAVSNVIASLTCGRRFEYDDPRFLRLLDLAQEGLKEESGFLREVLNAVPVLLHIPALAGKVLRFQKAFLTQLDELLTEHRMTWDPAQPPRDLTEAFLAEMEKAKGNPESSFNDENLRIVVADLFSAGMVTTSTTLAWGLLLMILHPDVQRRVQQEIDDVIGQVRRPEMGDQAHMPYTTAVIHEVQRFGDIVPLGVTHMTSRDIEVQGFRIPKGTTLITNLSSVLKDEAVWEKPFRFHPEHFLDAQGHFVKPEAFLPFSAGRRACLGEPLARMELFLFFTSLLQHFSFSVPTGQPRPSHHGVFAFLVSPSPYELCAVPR
# Experiment: Cytochrome panel assay with activity outcomes
# Conditions: recombinant CYP, pro-luciferin dealkylation, luminescence, p450-cyp2d6; series mostly up to 57.1 µM; activity, negative = inhibition: at the top concentration
# % is scaled to controls: 0 for no effect and ±100 for the full control effect.
Structure (SMILES),"activity, negative = inhibition",AC50
COc1cccc(-c2cncnc2NCCc2cnc[nH]2)c1,,7.94 µM (active)
CCN(CC)C(=O)Cn1cc(/C=C(\C#N)C(=O)N2CCN(c3ccccc3)CC2)c2ccccc21,-15.9%,
CCOC(=O)c1cn(-c2nc(-c3ccc(Cl)cc3)cs2)c2c(F)c(N3CC(C)OC(C)C3)c(F)cc2c1=O (stereo unspecified),-6.02%,
COc1ccc(-n2c(=O)c(-c3ccc(F)cc3)nc3cncnc32)cc1,-3.89%,
O=C(NCc1ccco1)c1ccccc1NS(=O)(=O)c1ccc(Br)s1,-22.3%,
c1csc(CNc2ncncc2-c2ccoc2)c1,,15.8 µM (active)
CC12CC[C@@H]3c4ccc(OP(=O)(O)O)cc4CCC3C1CCC2=O (stereo partly specified),0.651% [at 11.4 µM],
Nc1cc(Cl)nc(N/N=C/c2ccccc2[N+](=O)[O-])n1,0.464%,
COc1cc(CNCCc2c[nH]c3ccccc23)ccc1OCc1ccccc1F,,3.98 µM (active)
Cc1noc(C)c1-c1cncnc1NCc1ccccc1,0.449%,
CN(c1ccccc1)c1nc(-n2ccnc2)nc(-n2ccnc2)n1,,11.2 µM (active)
CCCCCCCCCCCCC/C=C\[C@@H](O)[C@@H](N)CO,,15.8 µM (active)
COc1ccc(Oc2ncc3ncc(=O)n(C[C@H]4CCCO4)c3n2)cc1,4.88%,
Cc1cc2ncn(/N=C/c3ccc([N+](=O)[O-])o3)c2cc1C,-17.6%,
CC(CP(=O)(O)O)NC(=O)Cc1ccccc1 (stereo unspecified),13.9%,
CS(=O)(=O)Nc1cccc(-c2nc(NCc3cccnc3)c3ccccc3n2)c1,,20 µM (active)
COc1cccc(Nc2ncc3nc(-c4ccc(F)cc4)c(=O)n(C)c3n2)c1,-1.2%,
O=C1C(=O)c2ccccc2C(O)=C1C(CCc1ccccc1)C1=C(O)c2ccccc2C(=O)C1=O,-9.56% [at 11.4 µM],
CCc1ncc(CO)n1Cc1cccc2ccccc12,-6.66% [at 11.4 µM],
Cc1ccc(OCC(O)CNC(=O)c2ccccc2C(=O)O)cc1 (stereo unspecified),19.5%,
COc1ccc(CC(=O)O/N=C(\N)Cc2ccc(OC)cc2)cc1,3%,
Cc1ccc(SCN2CCCCC2)cc1 (tested in a mixture with another compound),-7.47% [at 11.4 µM],

Structure (SMILES),"activity, negative = inhibition",AC50
Cc1noc(NS(=O)(=O)c2cccc3c(N(C)C)cccc23)c1C,-6%,
COc1ccc(CNC(=O)CN(CC2CCCO2)C(=O)CNS(=O)(=O)c2ccccc2)cc1 (stereo unspecified),-2.1%,
[N-]=[N+]=NC[C@@H]1O[C@@H](n2cnc3c(N)ncnc32)[C@@H]2O[C@@H]21,3.12% [at 11.4 µM],
COc1ccc(-n2c(=O)c(C)nc3cnc(N4CCNCC4)nc32)cc1,-4.6%,
Cn1cccc1C(=O)N1CCC2(CCCN(Cc3ccncc3)C2)CC1,,7.94 µM (active)
C[C@@H]1CCC[C@H](C)N1NC(=O)c1ccc(Cl)c(S(N)(=O)=O)c1,-4.56% [at 25.6 µM],
C/C(CCN1CCCCc2nc(C)c(C)cc21)=N\OC[C@@H](C)[C@H](OCc1ccccc1)C(C)C,-1.58% [at 11.4 µM],
COc1ccc(CCNC(=O)CCN2C(=O)C(C)Oc3ccc(C)cc32)cc1OC (stereo unspecified),-5.38%,
CSc1nc(C)c(CCOC(=O)c2ccccc2)c(=O)[nH]1,-10.1%,
CC1=C(C(=O)OCc2ccccc2)C(c2cccnc2)c2c(n(C)c(=O)n(C)c2=O)N1 (stereo unspecified),-24.1%,
COc1ccc(OC)c(NC(=O)c2c3c(nc4ccccc24)CCC3)c1,-23.5%,
CCCC(=O)Nc1cccc(Oc2nc(C)cc(C)c2C#N)c1,-2.28%,
CC(C)[C@H](NC(=O)OC(C)(C)C)[C@@H](O)CC(=O)C(C)(C)C,3.85% [at 11.4 µM],
Cc1ccc(-c2nn(C)c(=O)c3ccccc23)cc1CNC(=O)Cn1nc(-c2ccccc2)c2ccccc2c1=O,-9.89%,
COc1cccc(-c2cncnc2-n2ccnc2)c1,,12.6 µM (active)
O=C(Nn1cnc2ccccc2c1=O)c1ccc(F)cc1Cl,,28.2 µM (active)
CCOc1cccc2cc(C(N)=O)c(=NCc3ccccc3)oc12,-3.81%,
COc1ccc(C(=O)N2CCC3(CCCN(CC(C)C)C3)CC2)cc1,-15%,
Brc1ccc([C@H]2CN3CCSC3=N2)cc1,-14.8%,
COc1ccccc1CCn1c(=O)c(-c2ccc(Cl)cc2)nc2cncnc21,-8.73%,
N#Cc1c[nH]n2c(=O)c3c(nc12)CCCC3,-1.42%,
Cc1ccc(C(=O)ON=C2CCN(S(=O)(=O)c3ccccc3)CC2)cc1,-18%,

Structure (SMILES),"activity, negative = inhibition",AC50
CCc1ccccc1NC(=O)c1ccc(-n2c(C)ccc2C)cc1,-24.8%,
CCOc1ccc(C(=O)O)cc1OC,14.4%,
COc1ccc(C)cc1NC(=O)CN1CCN(S(=O)(=O)c2ccc(F)cc2)CC1,-21.5%,
O=S(=O)(c1ccccc1)N1CCC2(CC1)CN(Cc1ccccc1)C2,,0.158 µM (active)
O=C(NNC(=O)c1ccccc1-n1cccc1)c1ccccc1,-24.4%,
Cc1ccc(C(=O)N/C(=C\c2ccc([N+](=O)[O-])cc2)C(=O)NCCc2ccccc2)cc1,-2.99%,
CCCc1nnc(NC(=O)c2cccs2)s1,6.2%,
O=C(NNC(=O)c1ccccc1)C(=O)N1CCCCC1,4.89%,
COc1cc2c(C(=O)NCc3ccc(C)o3)cn(CC(C)C)c(=O)c2cc1OC,-14.4%,
Brc1ccccc1OCCOCCOc1cccc2cccnc12,-2.81%,
COc1cccc(Nc2ncc3nc(-c4ccc(F)cc4)c(=O)n(CCC#N)c3n2)c1,-3.04%,
COc1ccc(Sc2nc3ccccc3n3c(C(F)(F)F)nnc23)cc1,-12.8%,
CN(C)C(=O)c1ccc(-c2cc(NCc3cccnc3)ncn2)cc1,-7.64%,
O=C(CNCCO)N1CCc2ccccc21,-26.9%,
O=C(O)CONC(=O)c1cc(OCC(F)(F)F)ccc1OCC(F)(F)F,20.2%,
Cc1ccc(NC(=O)CCC(=O)c2ccc(F)cc2)cc1Cl,-10.9%,
O=C1[C@H]2[C@H]3[C@H](O)[C@H](O)C/C(=N/OC[C@@H](O)COCc4ccco4)[C@H]3CC[C@@H]2C(=O)N1C1CCCCC1,2.44% [at 11.4 µM],
C=CCn1c(P(=O)(O)c2ccccc2)nc2ccccc21,-7.57%,
C[C@@H]1NCC[C@H](CC(=O)O)[C@H]1CC(=O)O,5.62% [at 11.4 µM],
Cc1ccc(OCCCN2C(=O)C(=O)c3cccc(C)c32)cc1,,14.1 µM (active)
S[C@@H]1CCCN(Cc2ccccc2)C1,,0.794 µM (active)
CC(C)(Oc1ccc(Cl)cc1)C(=O)Nc1cccnc1,-19.7%,

Structure (SMILES),"activity, negative = inhibition",AC50
CCS(=O)(=O)N1CCC[C@H]2CN3CCc4cc(OC)ccc4[C@@H]3C[C@@H]21,1.15%,
COc1ccc(-n2c(C)n[nH]c2=O)cc1OC,6.47%,
COC(=O)[C@H]1C[C@@H]1[C@H](NC(=O)c1ccccc1)c1ccccc1,4.63%,
Cc1cc(C)c(S(=O)(=O)NNC(=O)C2CCN(Cc3ccccc3)CC2)c(C)c1,,15.8 µM (active)
O=C(CSc1ncnc2nc[nH]c12)c1ccccc1,-6.92% [at 11.4 µM],
COc1cccc(-c2nc(NCCNC(C)=O)c3ccccc3n2)c1,,3.98 µM (active)
O=C1C(Cc2ccccc2)NC(=S)N1c1ccccc1 (stereo unspecified),6.7%,
O=C(Nc1cccc(F)c1)N1CC[C@@]2(CCCNC2)C1,0.0719%,
COC(=O)[C@H](Cc1ccccc1)NC(=O)[C@@H](C)CO,3.71% [at 11.4 µM],
CCCn1nc2cc(C(=O)NCc3ccccc3OC)ccc2c1OCC,-22.4%,
Cc1cccc(C)c1NC(=O)C(c1ccccc1)N1CCC1=O (stereo unspecified),-9.63%,
OCCNc1nc(NCCC2=CCCCC2)nc(N2CCOCC2)n1,,7.08 µM (active)
O=C(O)CSc1ncnc2sc3c(c12)CCC3,-4.52%,
CN(C)C(=O)c1ccc(-c2nccc(Nc3ccc(F)cc3)n2)cc1,-8.36%,
CCCCc1ccc(-c2csc(/C(C#N)=C/c3ccc(C)o3)n2)cc1,-2.34%,
COC(=O)c1cc2c(ccn2-c2ccc(F)cc2)n1CC(C)C,13.8%,
O=c1[nH]c(=O)n(Cc2ccco2)c2c1C(C(F)(F)F)(C(F)(F)F)N=C(CCC1CCCCC1)N2,-3.9%,
COc1cccc2c1C(=O)c1c(O)c3c(c(O)c1C2=O)C[C@@](O)(C(=O)CO)C[C@H]3O[C@H]1C[C@@H](N)[C@H](O)[C@@H](C)O1.[W],4.97% [at 11.4 µM],
CCc1nc(N2CCC3(CC2)OCCO3)c2nnn(Cc3ccccc3Cl)c2n1,-15.5%,
COc1cccc(/C=N\NC(=O)C2C(=O)NCC2c2ccccc2)c1O (stereo unspecified),-4.87%,
CN(C)CCCNC(=O)CCc1nc2ccccc2c(=O)[nH]1,-8.88%,
COc1ccc(C(C(=O)NC2CCCCC2)N(C(=O)c2sc(C)nc2C)c2ccc(OC)cc2)cc1 (stereo unspecified),-11.5%,

Structure (SMILES),"activity, negative = inhibition",AC50
CCN1C(=O)[C@H]2[C@H]3[C@H](O)[C@H](O)C/C(=N/OC[C@@H](O)COCc4ccco4)[C@H]3CC[C@@H]2C1=O,-6.12% [at 11.4 µM],
CN1CCN(c2ncc3nc(-c4ccccc4)c(=O)n(Cc4ccc(F)cc4)c3n2)CC1,-0.95%,
CCOC(=O)c1[nH]c(C)c(C)c1C,-3.5%,
O=S(=O)(O)C1CCNCC1,1.02%,
CN(C)S(=O)(=O)c1ccc(NC(=O)c2cc(F)c(F)cc2Cl)cc1,-9.35%,
COc1ccc2[nH]cc(CCNc3nc(-c4cccnc4)nc4ccccc34)c2c1,,6.31 µM (active)
CC(=O)c1c(C(C)=O)c(C)n(NC(=O)c2ccncc2)c1C,5.58%,
CCCCOc1ccc(C(=O)CCN2CCCCC2)cc1,,5.01 µM (active)
CN1CC[C@@]2(CCCN(C(=O)c3cc(C(F)(F)F)cc(C(F)(F)F)c3)C2)C1,-4.22%,
COc1ccc(/C=C(/C(=O)Nc2ccccc2C(=O)NC(C)C)c2ccccc2)cc1,-25.8%,
O=C(c1cc(C(F)(F)F)cc(C(F)(F)F)c1)N1CCC2(CCCN(Cc3ccncc3)C2)CC1,-9.54%,
N#CCSc1nc2cc(C(=O)N3CCCC3)ccc2c(=O)n1Cc1ccccc1,-16.5%,
Cc1ccc(SCC(=O)Nc2cccc(NC(=O)c3ccco3)c2)cc1,,20 µM (active)
CNc1nc(-c2cccc(C#N)c2)nc2ccccc12,8.46%,
COC(=O)[C@H](CCSC)NC(=O)C/C=C\[C@@H](C)[C@@H](CO)OC,8.79% [at 11.4 µM],
COc1ccc(CNc2ncncc2-c2cccnc2)c(OC)c1,,15.8 µM (active)
COc1ccccc1NC(=O)CN1CCN(C2c3ccccc3-c3ccccc32)CC1,,0.0251 µM (active)
COc1ccccc1CNc1ncncc1-c1ccccc1C,,10 µM (active)
